Experiments:
Conditions in all cases: concentration: 1 μM, replicates: in singlicate; n = 1
DYRK1B = system: DYRK1B
DYRK2 = system: DYRK2
EGFR = system: EGFR
EIF2AK1 = system: EIF2AK1
EPHA1 = system: EPHA1
EPHA2 = system: EPHA2
EPHA3 = system: EPHA3
EPHA4 = system: EPHA4
EPHA5 = system: EPHA5
EPHA6 = system: EPHA6
EPHA7 = system: EPHA7
EPHA8 = system: EPHA8
EPHB1 = system: EPHB1
EPHB2 = system: EPHB2
EPHB3 = system: EPHB3
EPHB4 = system: EPHB4
EPHB6 = system: EPHB6
ERBB2 = system: ERBB2
ERBB3 = system: ERBB3
ERBB4 = system: ERBB4
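Note: KINOMEscan kinase panel screen.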

Row | Compound | %Inh (DYRK1B) | %Inh (DYRK2) | %Inh (EGFR) | %Inh (EIF2AK1) | %Inh (EPHA1) | %Inh (EPHA2) | %Inh (EPHA3) | %Inh (EPHA4) | %Inh (EPHA5) | %Inh (EPHA6) | %Inh (EPHA7) | %Inh (EPHA8) | %Inh (EPHB1) | %Inh (EPHB2) | %Inh (EPHB3) | %Inh (EPHB4) | %Inh (EPHB6) | %Inh (ERBB2) | %Inh (ERBB3) | %Inh (ERBB4)
1 | CS(=O)(=O)c1cccc(CNc2nc(Nc3ccc4c(c3)CCC(=O)N4)ncc2C(F)(F)F)c1 | 61% | 0% | 0% | 0% | 1% | 0% | 0% | 0% | 0% | 0% | 0% | 0% | 0% | 0% | 0% | 0% | 21% | 45% | 0% | 3%
2 | Cc1ccc(C)c(NC(=O)Nc2ccc(C)c(-c3ccc(C(=O)Nc4ccncc4)cc3)c2)c1 [GSK1398473] | 25% | 10% | 35% | 0% | 0% | 19% | 0% | 29% | 15% | 16% | 3% | 46% | 23% | 32% | 12% | 14% | 0% | 0% | 0% | 44%
3 | CSc1ccc(NC2=C(c3ccc(Cl)cc3)C(=O)NC2=O)cc1 [SB-317658] | 17% | 22% | 6% | 0% | 32% | 0% | 0% | 28% | 31% | 26% | 0% | 5% | 0% | 6% | 21% | 11% | 0% | 0% | 0% | 0%
4 | COc1cccc(NC(=O)NCCNc2ccnc(Nc3ccc(F)cc3)n2)c1 [GSK1379879] | 25% | 0% | 43% | 0% | 52% | 27% | 0% | 0% | 0% | 0% | 0% | 2% | 5% | 0% | 8% | 19% | 14% | 39% | 24% | 20%
5 | COC(=O)Nc1nc2cc(Oc3ccc(NC(=O)Nc4cccc(SC)c4)cc3)ccc2[nH]1.Cl [GW697999] | 0% | 7% | 29% | 0% | 59% | 88% | 15% | 64% | 26% | 92.6% | 54% | 96.8% | 61% | 70% | 19% | 70% | 80% | 32% | 14% | 35%
